High-throughput results deposited in PubChem BioAssay by several laboratories.
An excerpt weighted towards active compounds, which were near 5.6% of everything screened.
PfM18AAP inh: blocks P. falciparum M18 aspartyl aminopeptidase; inhibition, % at 7.35 µM; recombinant PfM18AAP, H-Glu-NHMec fluorogenic cleavage; 290,000 tested, 1.2% active;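 active = inhibition above the campaign mean inhibition over all tested compounds plus 3 SD, cut at about 28% in these data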;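 also: 0% = plate median of test compound wells and 100% = 2 mM ZnCl2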
PfGluPho inh: PfG6PD (Plasmodium falciparum) enzyme inhibition. PfGluPho enzyme, NADPH resazurin-diaphorase fluorescence. inhibition, % at 20 µM. 350,000 tested, 0.78% active;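 active = inhibition reaching at least a set limit at 20 µM in the primary screen, cut at about 59% in these data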;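 also: 0% = DMSO wells with substrate and 100% = DMSO wells lacking glucose-6-phosphate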
PHOSPHO1 block: blocks human PHOSPHO1 phosphatase activity | AID 1565 | recombinant PHOSPHO1, absorbance phosphatase assay | inhibition, % at 13.3 µM | Q8TCT1 | 290,000 tested, 1.1% active; in the data active = inhibition above about 60%
Target sequence (Q8TCT1 whole entry, looked up): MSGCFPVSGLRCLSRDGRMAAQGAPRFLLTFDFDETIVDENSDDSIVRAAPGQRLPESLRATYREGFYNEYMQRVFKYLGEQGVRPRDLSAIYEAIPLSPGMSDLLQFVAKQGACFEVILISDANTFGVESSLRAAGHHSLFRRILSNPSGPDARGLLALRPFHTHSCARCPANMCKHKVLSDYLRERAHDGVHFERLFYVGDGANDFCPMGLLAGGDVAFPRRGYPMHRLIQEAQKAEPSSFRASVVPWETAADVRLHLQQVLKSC
ALR inh: human ALR oxidase inhibition via reduced H2O2 | P55789 | purified ALR, DTT oxidation, H2O2 HRP-luminol luminescence | inhibition, % (concentration not given with the values) | 290,000 tested, 3.8% active;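 active = mean replicate inhibition above about 79%, with every replicate also reaching it, limit read from the data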
Target sequence (P55789 whole entry, looked up): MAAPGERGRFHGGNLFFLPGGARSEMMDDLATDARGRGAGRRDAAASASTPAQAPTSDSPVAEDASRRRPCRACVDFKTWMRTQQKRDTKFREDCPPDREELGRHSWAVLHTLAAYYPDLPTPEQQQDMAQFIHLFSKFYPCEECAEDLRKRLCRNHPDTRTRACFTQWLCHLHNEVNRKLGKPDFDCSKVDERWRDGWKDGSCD
H9c2 protect: modulators protecting cardiomyocytes from myocardial damage. H9c2 cardiomyocytes, H2O2 injury protection, ATPLite, 2 h. AID 588492. protection from H2O2 cell death, % at 20 µM. 360,000 tested, 0.63% active;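 active = compounds giving at least 50% protection of heart cells from peroxide-induced death in the single-dose screen, raw or plate-pattern-corrected value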;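 also: 0% = DMSO wells with peroxide and 100% = DMSO wells without peroxide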
Numbers without * were called inactive; . = not tested or not shown.

SMILES	PfM18AAP inh	PfGluPho inh	PHOSPHO1 block	ALR inh	H9c2 protect
O=C(COc1ccc(S(=O)(=O)N2CCOCC2)cc1)N1CCN(Cc2ccc3c(c2)OCO3)CC1	0	-4	5	-10	-6
O=C1NC(=S)NC(=O)C12C(c1ccc(F)cc1)NC(=S)NC2c1ccc(F)cc1 (configuration not stated)	18	-3	95*	10	1
S=C=Nc1ccccn1	4	4	61*	5	0
O=c1[nH]c(=O)n(Cc2ccc(F)cc2)c(O)c1C=NCCCO	-4	-9	0	-12	2
O=c1[nH]c(=O)n(CCC2=CCCCC2)c(O)c1/C=N/Nc1ccccc1	-1	-29	-18	98*	3
C[C@]12CC[C@@H](O)CC1=CC(=O)C1C2CC[C@]2(C)C(=O)[C@H](O)CC12 (some centres not stated)	.	-13	.	.	-5
CCOP1(=S)Oc2cc3c(cc2C(C(=O)OC)(C(F)(F)F)O1)OCO3 (configuration not stated)	18	64*	-31	-3	-2
Cc1cc(/C=C2\C(=O)NC(=O)N(c3ccc(F)cc3)C2=O)c(C)n1-c1cccc(C(=O)O)c1	13	18	22	29	3
CN1C(=O)NC(=O)/C(=C/c2ccc([N+](=O)[O-])s2)C1=O	12	81*	-84	-2	0
COc1cc(/C=N/NP(=S)(c2ccccc2)c2ccccc2)ccc1O	-20	-1	29	72	-3
Oc1ccc(/C=N/NP(=S)(c2ccccc2)c2ccccc2)cc1	-26	34	83*	.	1
N#Cc1cc(F)c(N2CCNCC2)cc1Cl	-7	-2	-22	93*	-3
CCC(C)n1c(O)c(C=NCCc2ccccc2)c(=O)[nH]c1=S (configuration not stated)	4	13	37	.	-1
CC12CCC3C(CCC4(O)CC(O)CCC34C=NO)C1(O)CCC2C1=COC(=O)C1 (configuration not stated)	.	4	.	.	-2
O=C(C1CCCCC1)N1Cc2ccccc2-n2nncc2C1	.	-10	.	.	0
N#CC1c2ccccc2-n2nncc2CN1C(=O)c1ccccc1F (configuration not stated)	.	.	.	.	11
O=S(=O)(c1ccccc1)N1Cc2ccccc2-n2nncc2C1	.	-5	.	.	-2
COc1c(OP2(=S)OCC(C)(C)CO2)cnn(C2CCCCC2)c1=O	.	.	.	.	-5
Cn1c(O)c(C(=O)c2ccccc2Cl)c(=O)n(C)c1=O	0	-10	25	-12	-4
CCC(C)N1C(=O)/C(=C/c2ccc3c(c2)CCN3CCCCl)C(=O)NC1=S (configuration not stated)	1	30	-21	98*	2
O=C(O)Cn1cc(/C=C2\C(=O)NC(=O)N(Cc3ccco3)C2=O)c2ccccc21	16	21	-17	98*	9
CC1CCCC(C)N1/N=C/c1c[nH]c2ccc(Br)cc12 (configuration not stated)	2	5	1	99*	8
Cn1c(O)c(C(=Nc2ccccc2)SCc2ccc(Cl)cc2)c(=O)n(C)c1=O	6	17	-59	98*	-3
Cn1ncnc2c(=O)n(C)c(=O)nc1-2	.	122*	79*	33	-20
S=P(Nn1cnnc1)(c1ccc(Br)cc1)c1ccc(Br)cc1	29*	24	-5	-3	-3
SMILES	PfM18AAP inh	PfGluPho inh	PHOSPHO1 block	ALR inh	H9c2 protect
CCCNC(=O)N1CCC2(CC1)OCCO2	-3	-14	62*	-7	8
O=c1[nH]c(O)c(N=Nc2cccc(S(=O)(=O)N3CCOCC3)c2)c(=O)[nH]1	-7	-3	60*	.	2
O=P(CN1CCN(c2ccccc2)CC1)(N1CCCCC1)N1CCCCC1	-6	-7	-8	99*	4
COC(=O)C1=C(C(=O)OC)C2OC1c1cc3ccccc3cc12	.	49	.	.	-20
COc1ccccc1OCC(=O)N1CCCC(N2CCN(c3ccc(F)cc3)CC2)C1 (configuration not stated)	-2	-2	-11	95*	7
O=C(N/N=C/c1c(O)n(C2CCCCC2)c(=S)[nH]c1=O)c1ccccc1O	11	-32	1	40	52*
O=C(N/N=C/c1c(O)n(C2CCCCC2)c(=S)[nH]c1=O)c1ccccc1	5	-35	19	55	64*
CC(C)(C)NS(=O)(=O)c1ccc(OCC(=O)N2CCN(Cc3ccccc3)CC2)cc1	-27	-13	60*	5	-10
O=C1NC(c2cccnc2)Nc2sc3c(c21)CCCC3 (configuration not stated)	31*	40	-13	.	-1
O=C(O)CCn1cc(C=C2C(=O)NC(=O)NC2=O)c(-c2ccc(Br)cc2)n1	-3	25	14	87*	0
Clc1cccc(N2Cc3cc(-c4ccccc4)ccc3-n3nncc3C2)c1	.	.	.	.	-6
O=C(NCC(c1cccnc1)N1CCN(c2ccccc2F)CC1)Oc1ccccc1 (configuration not stated)	3	-3	18	-4	-8
C=C(C)CC1(CC)C(=O)NC(=S)NC1=O	.	4	.	.	8
Nc1ccc2ccc3cccc[n+]3c2c1	5	50	20	-19	4
COCCNC(=O)Cn1cc(C=C2C(=O)NC(=O)NC2=O)c2ccccc21	31*	3	18	11	0
CC(C)CN1Cc2cc(-c3cccc(F)c3)ccc2-n2nncc2C1	.	.	.	.	2
O=C1NC(=O)N(c2ccccc2)C(=O)/C1=C\c1ccc([N+](=O)[O-])o1	17	.	62*	-33	.
Cc1cc(/C=C2/C(=O)NC(=O)N(Cc3ccco3)C2=O)c(C)n1-c1ccccc1O	16	25	20	81*	-1
CN1C(=O)/C(=C\c2ccc(Br)s2)C(=O)NC1=S	-1	60*	-6	56	-7
O=C1C=C2c3ccccc3CC(C(=O)O)C2CC1 (configuration not stated)	.	.	.	.	0
Cc1oc(-c2ccccc2F)nc1CS(=O)CC(=O)N1CCC2(CC1)OCCO2 (configuration not stated)	0	-9	14	99*	6
N#Cc1ccc(N2CCNCC2)c(F)c1	-2	-6	-18	-15	0
Cc1cccc(N2C(=O)NC(=O)/C(=C\c3ccc4c(c3)CCCN4Cc3ccccc3)C2=O)c1	3	12	7	1	-4
Cc1nc2ccccc2c(=O)n1/N=C/c1cc(Br)cc(Br)c1O	.	-11	.	1	55*
O=c1[nH]c(=O)n(CCC2=CCCCC2)c(O)c1/C=N/Nc1cccc2ccccc12	6	-1	-25	3	3
CN(C)C(=S)SSC(=S)N(C)C	22	95*	56	.	-46
C=CCN1Cc2ccccc2-n2nncc2C1	.	.	.	.	3
